According to PubChem BioAssay (Tox21):
Inconclusive results are not listed. Active and inactive are the calls of the source. Calls follow the shape of the full dose curve.

Tests used:
[1] = target: Acetylcholinesterase (Homo sapiens) (UniProt P22303); test: Acetylcholinesterase (AChE) small molecule antagonists: colormetric cell-based qHTS assay (AID 1347395); also: nearly all actives have a fitted effect of over 30% in size
Method in brief: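 AChE inhibition read colorimetrically via DTNB–thiocholine in SH-SY5Y cells. Compound 30 min, substrate 90 min, both 37 C.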

[2] = target: Acetylcholinesterase (Homo sapiens) (UniProt P22303); test: Acetylcholinesterase (AChE) small molecule antagonists: enzyme-based qHTS assay (AID 1347397); details: Potency: AChE enzyme activity inhibition; outcome: AChE enzyme activity inhibition; also: nearly all actives have a fitted effect of over 55% in size
Method in brief: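 rhAChE 50 mU/mL (dispensed) + cpd or DMSO, 30 min RT; add DTNB/acetylthiocholine cocktail, 10 min RT; colorimetric thiocholine readout. qHTS, 1536-well format.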

[3] = target: Acetylcholinesterase (Homo sapiens) (UniProt P22303); test: Acetylcholinesterase (AChE) small molecule antagonists: fluorescence cell-based qHTS assay (AID 1347398); details: Potency: AChE activity; outcome: AChE activity; also: nearly all actives have a fitted effect of over 50% in size
Method in brief: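 Read-out is Thiolite Green fluorescence at Ex/Em = 490/520 nm, formed by reaction with thiocholine released when cellular AChE in SH-SY5Y cells hydrolyzes acetylthiocholine. Compounds were preincubated 30 min at 37 C before substrate.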

[4] = target: Acetylcholinesterase (Homo sapiens) (UniProt P22303); test: Acetylcholinesterase (AChE) small molecule antagonists: enzyme-based qHTS assay with human liver microsomes (AID 1347399); details: Potency: qHTS inhibition; outcome: qHTS inhibition; also: nearly all actives have a fitted effect of over 60% in size
Method in brief: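 Recombinant human AChE (50 mU/mL in the enzyme mix) and human liver microsomes (0.25 mg/mL final) were preincubated with compound and NADPH (0.25 mg/mL final) for 30 min at 37 C. Acetylthiocholine/DTNB was then added; thiocholine was read colorimetrically after 10 min at room temperature.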
% is scaled to controls: 0 for no effect and ±100 for the full control effect.

Acetylcholinesterase (Homo sapiens), sequence (P22303 whole entry, looked up): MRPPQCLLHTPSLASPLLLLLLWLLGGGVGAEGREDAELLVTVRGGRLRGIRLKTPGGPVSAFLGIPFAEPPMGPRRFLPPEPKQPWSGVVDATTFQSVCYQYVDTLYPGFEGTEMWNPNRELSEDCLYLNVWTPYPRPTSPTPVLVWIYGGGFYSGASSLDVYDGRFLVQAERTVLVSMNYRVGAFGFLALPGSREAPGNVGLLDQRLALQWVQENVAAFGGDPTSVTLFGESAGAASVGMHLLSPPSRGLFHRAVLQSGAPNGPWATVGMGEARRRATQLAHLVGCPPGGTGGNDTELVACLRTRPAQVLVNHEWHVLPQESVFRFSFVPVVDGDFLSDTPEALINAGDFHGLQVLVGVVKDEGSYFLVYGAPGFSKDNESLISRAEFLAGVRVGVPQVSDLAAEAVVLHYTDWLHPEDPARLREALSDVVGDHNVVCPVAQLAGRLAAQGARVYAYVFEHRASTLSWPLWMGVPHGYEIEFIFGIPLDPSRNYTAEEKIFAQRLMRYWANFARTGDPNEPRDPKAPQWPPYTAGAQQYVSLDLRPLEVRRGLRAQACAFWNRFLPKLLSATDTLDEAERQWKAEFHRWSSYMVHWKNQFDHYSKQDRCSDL

O=C1c2ccccc2C(=O)c2c(Cl)cccc21
inactive: Potency [1] | Potency [2] | Potency [3] | Potency [4]

O=Cc1ccc(F)c(Br)c1
inactive: Potency [1] | Potency [2] | Potency [3] | Potency [4]

CN1CCN(C2=Nc3ccccc3Oc3ccc(Cl)cc32)CC1
inactive: Potency [1] | Potency [2] | Potency [3] | Potency [4]

CC(S)C(=O)NCC(=O)O (stereo not drawn)
inactive: Potency [1] | Potency [2] | Potency [3] | Potency [4]

CCOCC(C)O (stereo not drawn)
inactive: Potency [1] | Potency [2] | Potency [3] | Potency [4]

O=C(/C=C/c1ccccc1)OC/C=C/c1ccccc1
inactive: Potency [1] | Potency [2] | Potency [3] | Potency [4]

CC1=NN(c2cccc(S(=O)(=O)O)c2)C(=O)C1
inactive: Potency [1] | Potency [2] | Potency [3] | Potency [4]

Nc1nc(=O)n([C@@H]2O[C@H](CO)[C@@H](O)[C@@H]2F)cc1I
inactive: Potency [1] | Potency [2] | Potency [3] | Potency [4]

Cc1ccccc1N=Nc1ccc(N=Nc2c(O)ccc3ccccc23)c(C)c1
inactive: Potency [1] | Potency [2] | Potency [3] | Potency [4]

CC[C@@H](N)CO
inactive: Potency [1] | Potency [2] | Potency [3] | Potency [4]

CCCCCCc1ccc(N)cc1
inactive: Potency [1] | Potency [2] | Potency [3] | Potency [4]

N=C(N)N1CCc2ccccc2C1
inactive: activity, negative = inhibition [1] 3.08% [at 10.5 µM] | activity change, negative = inhibition [2] 0.139% [at 10.5 µM] | activity change, negative = inhibition [3] -0.69% [at 10.5 µM] | activity change, negative = inhibition [4] 2.85% [at 10.5 µM]

CC(C)(C)C(=O)O
inactive: Potency [1] | Potency [2] | Potency [3] | Potency [4]

CC(=O)Nc1ccc(OCCOCCOc2ccc(NC(C)=O)cc2)cc1
inactive: Potency [1] | Potency [2] | Potency [3] | Potency [4]

NCC[C@H](O)C(=O)N[C@@H]1C[C@H](N)[C@@H](O[C@H]2O[C@H](CN)[C@@H](O)[C@H](O)[C@H]2O)[C@H](O)[C@H]1O[C@H]1O[C@H](CO)[C@@H](O)[C@H](N)[C@H]1O
inactive: activity, negative = inhibition [1] -3.35% [at 0.435 µM] | activity change, negative = inhibition [2] 0.773% [at 0.435 µM] | activity change, negative = inhibition [3] 5.79% [at 0.439 µM] | activity change, negative = inhibition [4] -1.18% [at 0.435 µM]

CCCCCCCCCCCCCCCCOP(=O)([O-])OCC[N+](C)(C)C
inactive: Potency [1] | Potency [2] | Potency [3] | Potency [4]

CCN1CCC[C@H]1CNC(=O)c1c(OC)ccc(Br)c1OC
inactive: Potency [1] | Potency [2] | Potency [3] | Potency [4]

C[C@H](CCC(=O)O)[C@H]1CC[C@H]2[C@@H]3[C@H](O)C[C@@H]4C[C@H](O)CC[C@]4(C)[C@H]3C[C@H](O)[C@]12C
inactive: Potency [1] | Potency [2] | Potency [3] | Potency [4]

COc1cnc(NS(=O)(=O)c2ccc(N)cc2)nc1
inactive: Potency [1] | Potency [2] | Potency [3] | Potency [4]

CC(=O)c1cccnc1
inactive: Potency [1] | Potency [2] | Potency [3] | Potency [4]

CCCCCCCC/C=C\CCCCCCCC(=O)OCC
inactive: Potency [1] | Potency [2] | Potency [3] | Potency [4]

COc1cc(OC)nc(NC(=O)NS(=O)(=O)Nc2ccccc2C(=O)N(C)C)n1
inactive: Potency [1] | Potency [2] | Potency [3] | Potency [4]

CC(C)C(=O)OCCc1ccccc1
inactive: Potency [1] | Potency [2] | Potency [3] | Potency [4]

BrC/C=C/CBr
inactive: activity, negative = inhibition [1] 1.18% [at 23.6 µM] | activity change, negative = inhibition [2] 2.59% [at 23.6 µM] | activity change, negative = inhibition [3] 7.15% [at 23.8 µM] | activity change, negative = inhibition [4] -2.1% [at 23.6 µM]

N[C@H]1C(O)O[C@H](CO)[C@@H](O)[C@@H]1O (stereo partly drawn)
inactive: Potency [1] | Potency [2] | Potency [3] | Potency [4]

CCCCCCOC(=O)c1ccccc1
inactive: Potency [1] | Potency [2] | Potency [3] | Potency [4]

CCCCCCCCCOC(C)=O
inactive: Potency [1] | Potency [2] | Potency [3] | Potency [4]

C=CCCCCCCCCCCCC
inactive: Potency [1] | Potency [2] | Potency [3] | Potency [4]

CCOC(=O)C1=NN(c2ccc(Cl)cc2Cl)C(C)(C(=O)OCC)C1 (stereo not drawn)
inactive: Potency [1] | Potency [2] | Potency [3] | Potency [4]

CC(C)[C@H]1CC[C@H](C)C[C@@H]1O
inactive: Potency [1] | Potency [2] | Potency [3] | Potency [4]

Nc1cc(C(=O)O)c(O)c(S(=O)(=O)O)c1
inactive: Potency [1] | Potency [2] | Potency [3] | Potency [4]

N#CCCCC(C#N)CCC#N (stereo not drawn)
inactive: Potency [1] | Potency [2] | Potency [3] | Potency [4]

COc1cc(C=C2CCC/C(=C\c3ccc(O)c(OC)c3)C2=O)ccc1O
inactive: Potency [1] | Potency [2] | Potency [3] | Potency [4]

CCCC(c1cc(C(C)(C)C)c(O)cc1C)c1cc(C(C)(C)C)c(O)cc1C
inactive: Potency [1] | Potency [2] | Potency [3] | Potency [4]

CCCCCCC1(C)CCC(=O)O1 (stereo not drawn)
inactive: Potency [1] | Potency [2] | Potency [3] | Potency [4]

CO[Si](CCC1CCC2OC2C1)(OC)OC (stereo not drawn)
inactive: Potency [1] | Potency [2] | Potency [3] | Potency [4]

CCCCCCCCC(=O)Cl
inactive: Potency [1] | Potency [2] | Potency [3] | Potency [4]

Clc1ccc2nsnc2c1NC1=NCCN1
inactive: Potency [1] | Potency [2] | Potency [3] | Potency [4]

SCCCCCCCCS
inactive: Potency [1] | Potency [2] | Potency [3] | Potency [4]

COc1ccc(/C=C/C(=O)c2ccc(OC)cc2OC)cc1
inactive: Potency [1] | Potency [2] | Potency [3] | Potency [4]

CCCCOCCOC(=O)c1cccnc1
inactive: Potency [1] | Potency [2] | Potency [3] | Potency [4]

CCC1Nc2cc(Cl)c(S(N)(=O)=O)cc2S(=O)(=O)N1 (stereo not drawn)
inactive: Potency [1] | Potency [2] | Potency [3] | Potency [4]

Clc1cc(Cl)c(Cl)nc1Cl
inactive: Potency [1] | Potency [2] | Potency [3] | Potency [4]

C=C(C)C(=O)NCCCN(C)C
inactive: Potency [1] | Potency [2] | Potency [3] | Potency [4]

Cc1ccc2ccc3cccc4ccc1c2c34
inactive: Potency [1] | Potency [2] | Potency [3] | Potency [4]

O=C(Cn1ccnc1[N+](=O)[O-])NCCO
inactive: Potency [1] | Potency [2] | Potency [3] | Potency [4]

CC/C=C/CCCCCCCCCCOC(C)=O
inactive: Potency [1] | Potency [2] | Potency [3] | Potency [4]

CCN(CC)CCCN(c1ccccc1)C1Cc2ccccc2C1
inactive: Potency [1] | Potency [2] | Potency [3] | Potency [4]

CCOc1ncc(F)c(=O)[nH]1
inactive: Potency [1] | Potency [2] | Potency [3] | Potency [4]

CC(C)CCC(=O)CCC(C)C
inactive: Potency [1] | Potency [2] | Potency [3] | Potency [4]

CC1=CCC(C(C)C)C=C1 (stereo not drawn)
inactive: Potency [1] | Potency [2] | Potency [3] | Potency [4]

CC(C)C(=O)O
inactive: Potency [1] | Potency [2] | Potency [3] | Potency [4]

NC(=O)N1c2ccccc2CC(=O)c2ccccc21
inactive: Potency [1] | Potency [2] | Potency [3] | Potency [4]

C=C(C)C1CC=C(C)C(O)C1 (stereo not drawn)
inactive: Potency [1] | Potency [2] | Potency [3] | Potency [4]

OC[C@H]1O[C@@H]2O[C@H]3[C@H](O)[C@@H](O)[C@@H](O[C@H]4[C@H](O)[C@@H](O)[C@@H](O[C@H]5[C@H](O)[C@@H](O)[C@@H](O[C@H]6[C@H](O)[C@@H](O)[C@@H](O[C@H]7[C@H](O)[C@@H](O)[C@@H](O[C@H]8[C@H](O)[C@@H](O)[C@@H](O[C@H]9[C@H](O)[C@@H](O)[C@@H](O[C@H]1[C@H](O)[C@H]2O)O[C@@H]9CO)O[C@@H]8CO)O[C@@H]7CO)O[C@@H]6CO)O[C@@H]5CO)O[C@@H]4CO)O[C@@H]3CO
inactive: Potency [1] | Potency [2] | Potency [3] | Potency [4]

N#CCN(CC#N)CCN(CC#N)CC#N
inactive: Potency [1] | Potency [2] | Potency [3] | Potency [4]

CCOC(=O)CC(=O)C(=O)OCC
inactive: Potency [1] | Potency [2] | Potency [3] | Potency [4]

NC(=O)C1CO1 (stereo not drawn)
inactive: Potency [1] | Potency [2] | Potency [3] | Potency [4]

CCCCCCCCCCCCSC
inactive: Potency [1] | Potency [2] | Potency [3] | Potency [4]

C=C[Si](C)(C)O[Si](C)(C)C=C
inactive: Potency [1] | Potency [2] | Potency [3] | Potency [4]

CCC(C)S (stereo not drawn)
inactive: activity, negative = inhibition [1] 1.56% [at 4.07 µM] | activity change, negative = inhibition [2] 0.922% [at 4.07 µM] | activity change, negative = inhibition [3] 4.18% [at 3.98 µM] | activity change, negative = inhibition [4] -0.581% [at 4.07 µM]

COC(C(=O)O)c1ccccc1 (stereo not drawn)
inactive: Potency [1] | Potency [2] | Potency [3] | Potency [4]

Cc1nc(-c2ccccn2)ncc1C(=O)Nn1cc(C)c2cc(F)ccc21
inactive: Potency [1] | Potency [2] | Potency [3] | Potency [4]

Cc1cccc(Cl)c1
inactive: Potency [1] | Potency [2] | Potency [3] | Potency [4]

CC(C)c1ccc2oc3nc(N)c(C(=O)O)cc3c(=O)c2c1
inactive: Potency [1] | Potency [2] | Potency [3] | Potency [4]

CCC1CCCCC1
inactive: Potency [1] | Potency [2] | Potency [3] | Potency [4]

COCc1ccc(COC)cc1
inactive: Potency [1] | Potency [2] | Potency [3] | Potency [4]
